Screening data deposited in PubChem BioAssay by The Scripps Research Institute Molecular Screening Center.
RTF Ca sens inh: cardiac RTF calcium desensitization. inhibition, % at 7.15 µM. 340,000 compounds, 0.12% hits. AID 493244. P19429+P45379. IANBD-labeled cardiac RTF, Ca2+ fluorescence;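 active = inhibition above the mean inhibition of all tested compounds plus 3 SD, cut at about 17% in these data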;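 also: assay run at fixed EC70 calcium of 1.6 mM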
cardiac RTF act: increases calcium sensitivity of human cardiac regulated thin filaments; P19429+P45379; IANBD-labeled TnC RTF fluorescence at EC20 calcium; 0% EC20 calcium, 100% full calcium; activation, % at 7.2 µM; 340,000 compounds, 0.24% hits; AID 493008;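 active = activation above the mean over all tested compounds plus 3 SD, cut at about 30% in these data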;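 also: rise in fluorescence read as greater calcium sensitivity of cardiac thin filaments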
IDE cell inh: inhibits human insulin-degrading enzyme in HEK cells | FAbetaB cleavage, fluorescence polarization | 320,000 compounds, 0.41% hits | inhibition, % at 5.59 µM | AID 434962;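 active = percent inhibition above the average of all tested compounds plus 3 SD, set per screening campaign, cut at about 16% in these data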;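 also: IDE supplied by intact live HEK cells; FP after avidin binding of uncleaved biotin substrate so inhibition keeps polarization high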
IDE cell activ: boosts human insulin-degrading enzyme activity in HEK cells. activation, % at 5.96 µM. 340,000 compounds, 0.073% hits. AID 493087. FAbeta-B cleavage, fluorescence polarization; 0% vehicle, 100% cell-free pure enzyme wells;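 active = activation above the mean of all tested compounds plus 3 SD, set per screening campaign, cut at about 17% in these data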
A number is an active result; i = inactive; nt = not tested or not shown. Hits are enriched below; roughly 0.71% of the tested compounds scored in any of these assays.

SMILES	RTF Ca sens inh	cardiac RTF act	IDE cell inh	IDE cell activ
O=c1c(O)c(-c2cccs2)oc2ccccc12	i	i	i	i
C/C(=N\NC(=O)COc1cccc(Br)c1)c1ccc2c(c1)OCCO2	i	i	i	i
COc1ccc(NC(=O)CSCC(=O)N(C)Cc2ccc3c(c2)OCCO3)cc1	i	i	i	i
COc1ccccc1CCNC(=O)C1(C)CC1(Cl)Cl (configuration not stated)	i	i	i	i
CC(=O)n1c(C=Nc2ccc(Cl)cc2)c(O)c2ccccc21	i	38	i	i
N#CC1=C(N)SC(N)=C(C#N)C1Cc1ccccc1	i	43	i	i
CCN(CC)c1ccc2cc(-c3nc4ccccc4n3C)c(=O)oc2c1	i	102	i	i
Cc1cc(-c2ccc(N=Nc3c(S(=O)(=O)O)cc4cc(S(=O)(=O)O)cc(N)c4c3O)c(C)c2)ccc1N=Nc1c(S(=O)(=O)O)cc2cc(S(=O)(=O)O)cc(N)c2c1O	nt	nt	i	nt
CCn1c(CNC(=O)c2ccc(F)cc2)cc2ccccc21	i	i	i	i
COc1ccc(N2C(=O)CC3(CCCC3)CC2=O)cc1	i	i	i	i
CCCCN(C(=O)CSCc1c(C)noc1C)c1c(N)n(CCCC)c(=O)[nH]c1=O	i	i	i	i
C[C@@H]1C(=O)O[C@H]2[C@H](O)[C@@]34[C@H]5C[C@@H](C(C)(C)C)[C@]36[C@@H](OC(=O)[C@@H]6O)O[C@@]4(C(=O)O5)[C@@]12O	i	i	i	i
CCOC(=O)/C(C#N)=C\c1ccc(N2CCN(C/C=C/c3ccccc3)CC2)cc1	i	76	i	i
N#CN1CCC(NS(=O)(=O)c2ccc(C(F)(F)F)cc2)CC1	i	i	i	i
O=C(/C=C/Sc1ccccc1)c1ccc(Cl)cc1	i	i	i	i
Cc1c2cc(O)c(=O)cc-2oc2cc(O)c(O)cc12	i	109	i	i
COc1ccc(C(=O)c2sc3nc(C)cc(-c4cccs4)c3c2N)cc1OC	i	44	i	i
Oc1ccc2c(ccc3[nH]cnc32)c1	i	i	i	i
C/C(=N\NC(=O)c1cc2c(s1)CCC(C)C2)c1ccc[nH]1 (configuration not stated)	i	37	i	i
COc1ccc(/C=C2/SC(=S)N(NS(=O)(=O)c3ccccc3)C2=O)cc1	i	i	i	i
COc1cc(/C=C2\SC(=S)N(N3CCOCC3)C2=O)ccc1O	i	i	19	i
COc1ccc(CC2(CO)COc3ccccc3C2=O)cc1 (configuration not stated)	i	i	i	i
O=C(O)CCCC[C@@H]1SC[C@@H]2NC(=O)N[C@@H]21	i	i	i	64
O=C(O)c1ccc2c(=O)n3c(nc2c1)/C(=C/c1ccc(F)cc1)CC3	i	i	i	i
Cc1ccc(C)c(N2CCN(C(=O)c3cc4ccccn4n3)CC2)c1	i	103	i	i
SMILES	RTF Ca sens inh	cardiac RTF act	IDE cell inh	IDE cell activ
Cc1cc2nc3c(=O)[nH]c(=O)[nH]c3nc2c([N+](=O)[O-])c1N	i	140	nt	21
COc1cc(Br)ccc1NC(=O)c1ccccc1-c1ccccc1C(=O)O	i	i	i	i
COc1cccc(OCCSc2nc(N)cc(N)n2)c1	i	i	i	i
O=C1C=C(c2cccc3c2sc2ccccc23)C[C@@H](c2ccc(Cl)cc2)C1	i	i	i	23
COC(=O)C1=C(C)N(c2ccc(C)cc2)/C(=C/c2cccs2)C1=O	i	i	i	i
COc1ccccc1NS(=O)(=O)c1cccc(NC(=O)C2CC2)c1	i	i	i	21
COc1ccc(C2C=C(c3ccc(Cl)cc3)Nc3nc(NC(C)=O)nn32)cc1 (configuration not stated)	nt	nt	20	nt
O=C(NS(=O)(=O)Nc1ccccc1)C1=C(N2CCCC2)COC1=O	i	i	i	34
CC(C)C(=O)Nc1cccc(COc2cccc(CN(Cc3ccccc3)C(=O)OC(C)(C)C)c2)c1	i	i	nt	i
COc1cc(/C=C(\C#N)c2nc3ccccc3s2)ccc1OCC(=O)Nc1ccccc1	i	34	28	i
Cc1cccc(CC(=O)N2CCC(N3CCC(C(=O)N4CCOCC4)CC3)CC2)c1	i	i	i	i
CCOc1cc(N2CCOCC2)c(OCC)cc1NC(=O)c1nn(CC)c(=O)c2ccccc12	i	i	i	i
CN(C)c1ccc(/C=C/C(=O)c2ccc(O)cc2)cc1	i	72	nt	i
CCOc1ccc(N(C)c2ccc(/C=C3/SC(=S)NC3=O)cc2)cc1	i	45	i	i
COc1cc(/C=C2\SC(=S)N(NS(=O)(=O)c3ccc(C)cc3)C2=O)cc(OC)c1OC	i	i	i	i
CC1(C)C=Cc2c(ccc3c2OC[C@H](c2ccc(O)cc2O)C3)O1	i	i	i	18
CC(=O)Nc1sc(/C(C#N)=C/c2ccc(Cl)c(Cl)c2)nc1-c1ccc(C)cc1	i	76	nt	i
